# Reference: PubChem BioAssay (NCATS)
# Where “and” joins values, the source holds several entries; their conditions need not be identical. Equal entries are not always repeated. Results filed as inconclusive are left out. Where a call stands in place of a potency, no number is given. Calls of active or inactive are those of the source. Calls follow the shape of the dose curve; as a rule, active = well fitted inhibition curve with a large enough effect in the repeat runs; inconclusive = weak or mixed curves; inactive = flat fitted curve, though single readings scatter.
# Target: Cytochrome P450 2D6 (Homo sapiens) (UniProt P10635)
# Sequence (P10635 whole entry, looked up): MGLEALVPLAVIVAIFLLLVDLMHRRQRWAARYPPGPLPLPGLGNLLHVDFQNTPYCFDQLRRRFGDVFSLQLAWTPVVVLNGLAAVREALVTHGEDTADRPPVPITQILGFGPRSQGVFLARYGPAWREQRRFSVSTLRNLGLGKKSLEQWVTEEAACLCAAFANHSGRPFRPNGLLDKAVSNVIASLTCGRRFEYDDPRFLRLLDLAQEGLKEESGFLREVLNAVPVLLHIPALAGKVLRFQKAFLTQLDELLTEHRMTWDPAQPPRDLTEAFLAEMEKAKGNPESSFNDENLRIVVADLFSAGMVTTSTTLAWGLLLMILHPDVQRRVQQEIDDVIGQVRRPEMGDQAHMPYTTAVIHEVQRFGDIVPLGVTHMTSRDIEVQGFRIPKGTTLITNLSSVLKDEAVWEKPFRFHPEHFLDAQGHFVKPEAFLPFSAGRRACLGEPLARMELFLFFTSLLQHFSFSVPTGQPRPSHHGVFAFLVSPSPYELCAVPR
# Experiment: Cytochrome P450 family 2 subfamily D member 6 (CYP2D6) small molecule antagonists: luciferase biochemical (cell-free) qHTS assay (AID 1645840); also: nearly all actives have a fitted effect of over 55% in size
# Conditions: P450-Glo CYP2D6 enzyme, luciferin luminescence, 1 h; series mostly up to 57.4 µM
# Protocol: National Center for Advancing Translational Sciences [NCATS] Assay Overview: Cytochrome P450 (CYP) enzymes are membrane-bound hemeproteins that play a key role in metabolism of drugs and xenobiotics. Assaying the effect of chemicals on CYP isozymes is useful to minimize the adverse drug reactions and toxicities in drug development process. Chemical compounds were tested for their effect on CYP enzyme activities by using P450-Glo (TM) screening systems (Promega Corporation, Madison, WI). These systems provide a luminescent method containing proluciferin substrates and are converted to luciferin products by CYP isozymes. The luciferin products formed are detected with a luciferin detection reagent, and the amount of light produced is proportional to CYP activity. P450-Glo (TM) CYP2D6 screening system (Catalog. No. V9890) was used to detect the compounds that interfere in CYP2D6 activity.
# Assay Protocol Summary: Two ul of enzyme-substrate mix was dispensed into medium binding white/solid 1536-well plates (Greiner Bio-One North America Inc., Monroe, NC) using a Flying Reagent Dispenser (FRD, Aurora Discovery, San Diego, CA). […] The assay plates were incubated at room temperature for 10 min. Then 2 ul of NADPH regeneration solution was added to each well of the assay plates using an FRD and incubated at room temperature for 1 h. The reaction was stopped by adding 4 ul of detection reagent using an FRD and after 20 min incubation at room temperature, the luminescence signal was measured using a ViewLux plate reader (Perkin Elmer, Shelton, CT). Data were expressed as relative luminescence units.
# Potency is read from the fitted curve at half-maximal effect.
row,Structure (SMILES),Potency
1,CCn1c(=O)c2c(nc(C=Cc3ccc(OC)c(OC)c3)n2C)n(CC)c1=O,inactive
2,Cn1cc(-c2ccc3ncc(Cc4ccc5ncccc5c4)n3n2)cn1,12 µM (active)
3,C=CC(=O)Nc1ccc2ncnc(Nc3ccc(OCc4cccc(F)c4)c(Cl)c3)c2c1,inactive
4,CCCc1nc(C(C)(C)O)c(C(=O)O)n1Cc1ccc(-c2ccccc2-c2nn[nH]n2)cc1,inactive
5,C[C@@H](NCc1cc2ccccc2[nH]1)c1cccc2ccccc12,0.0952 µM (active)
6,C[C@H](O)[C@@H]1C(=O)N2C(C(=O)O)=C(S[C@@H]3CN[C@H](CNS(N)(=O)=O)C3)[C@@H](C)[C@@H]12,inactive
7,COc1ccc(Nc2cc(-c3cnc(N)nc3)nc(N3CCOCC3)n2)cn1,inactive
8,Nc1ccn(C2CO[C@H](CO)O2)c(=O)n1 (stereo not given in full),inactive
9,CC(C)(N)c1ccc(-c2nc3ccccc3nc2-c2ccccc2)cc1,15.1 µM (active)
10,N[C@H]1CN(c2c(F)cc3c(=O)c(C(=O)O)cn(C4C[C@@H]4F)c3c2Cl)CC12CC2 (stereo not given in full),inactive
11,COc1cc(C(C)C)c(Oc2cnc(NC(CO)CO)nc2N)cc1I,19 µM (active)
12,CCOc1cc2c(c(F)c1OCC)C(=N)N(CC(=O)c1cc(N3CCOCC3)c(OC)c(C(C)(C)C)c1)C2,5.35 µM (active)
13,O=C(Nc1ccc(Oc2ccnc3[nH]ccc23)c(F)c1)c1cccn(-c2ccc(F)cc2)c1=O,inactive
14,Cc1cnc(Nc2ccc(CN3CCOCC3)cc2)nc1Nc1cccc(S(=O)(=O)NC(C)(C)C)c1,9.52 µM (active)
15,Cc1ncc(-c2ccnc(Nc3ccc(S(C)(=O)=O)cc3)n2)n1C(C)C,inactive
16,C#CCC(Cc1cnc2nc(N)nc(N)c2n1)c1ccc(C(=O)N[C@@H](CCC(=O)O)C(=O)O)cc1 (stereo not given in full),inactive
17,CCc1c(O)cc(O)c(C(=O)c2ccc(OCCN3CCOCC3)c(OC)c2)c1CC(=O)N(CCOC)CCOC,inactive
18,Cn1cc(CNCC2CCN(c3ncc(C(=O)NO)cn3)CC2)c2ccccc21,3.38 µM (active)
19,N#Cc1c(C2CCNCC2)cc(-c2c(O)cccc2OCC2CC2)nc1N,0.674 µM (active)
20,Cc1cc(O)c2c(c1)C(=O)c1cccc(O)c1C2=O,inactive

row,Structure (SMILES),Potency
1,CS(=O)(=O)N1CCc2c(-c3cnc(N)nc3)nc(N3CCOCC3)nc21,inactive
2,COC[C@H](NC(=O)c1cnc(C)s1)C(=O)N[C@@H](COC)C(=O)N[C@@H](Cc1ccccc1)C(=O)[C@@]1(C)CO1,inactive
3,CN(C)CC(=O)N1CCC(c2ccc(NC(=O)c3ncc(C#N)[nH]3)c(C3=CCCCC3)c2)CC1,inactive
4,CCc1nc(-c2cccc(C)c2)c(-c2ccnc(NC(=O)c3ccccc3)c2)s1,inactive
5,Cc1noc(-c2ccc(CSCCC(=O)O)cc2)c1NC(=O)OC(C)c1ccccc1Cl (stereo not given),inactive
6,CCOC(=O)N1CCN([N+]([O-])=NOc2ccc([N+](=O)[O-])cc2C#N)CC1,inactive
7,Oc1cc(-c2nc(-c3ccccc3)[nH]c2-c2ccncc2)ccc1Cl,0.756 µM (active)
8,CCCCCCCCCCCCCCCC(=O)OC[C@@H](NC(=O)C(Cl)Cl)[C@H](O)c1ccc([N+](=O)[O-])cc1,inactive
9,Cc1ccc(-n2[nH]c(C)c(N=Nc3cccc(-c4cccc(C(=O)O)c4)c3O)c2=O)cc1C,4.9 µM (active) and 7.56 µM (active)
10,OCCNC1CCCc2c1[nH]c1ccc(-c3ccccc3)cc21 (stereo not given),15.1 µM (active)
11,Cc1cn([C@@H]2O[C@H](CO)[C@@H](O)[C@H]2F)c(=O)[nH]c1=O,inactive
12,Cn1cnc2c(F)c(Nc3ccc(Br)cc3F)c(C(=O)NOCCO)cc21,inactive
13,CC(O)(C#Cc1ccc2c(c1)N(c1nc(N)ncc1Cl)CC2)c1nccs1 (stereo not given),9.52 µM (active)
14,Oc1cc2c(cc1O)C1c3ccc(O)c(O)c3OCC1(O)C2 (stereo not given),inactive
15,NC1=N[C@H]2[C@H](CS[C@H]2CCCCC(=O)O)N1,inactive
16,NC(=O)c1cccc(-c2cccc(OC(=O)NC3CCCCC3)c2)c1,inactive
17,FC(F)c1nc2ccccc2n1-c1nc(N2CCOCC2)nc(N2CCOCC2)n1,inactive
18,O=C1NC(O)CCN1[C@@H]1O[C@H](CO)[C@H](O)[C@H]1O (stereo not given in full),inactive
19,c1ccc2c(Oc3nc(Nc4ccc(N5CCOCC5)cc4)c4ncn(C5CCCCC5)c4n3)cccc2c1,inactive
20,O=C(Nc1cc2cc[nH]c2cn1)c1ccccc1,13.5 µM (active)
